Sampled rows, rich in hits. Any-hit rate of the full collection: about 10%.
JMJD2A Tudor: qHTS Assay for Inhibitors of JMJD2A-Tudor Domain; Lysine-specific demethylase 4A (Homo sapiens), O75164; AlphaScreen JMJD2A-Tudor / H3K4me3 peptide binding; Potency, µM (highest dose often 114 µM), without a hit: at the top dose activity change, negative = inhibition, usual class: inhibitors; 390,000 tested, 4.4% active; AID 504339, 2011; also: potency is read from the fitted curve at half-maximal effect; % is scaled to controls: 0 for no effect and ±100 for the full control effect; nearly all actives have a fitted effect of over 50% in size
CtBP-E1A blk: qHTS Assay for Inhibitors of the CtBP/E1A Interaction | AlphaScreen GST-E1A/His-CtBP binding, 1536-well; hits give low values | activity change, % (test concentration not listed) | 340,000 tested, 0.49% active | AID 651724, 2012; in the data active = activity change below about -65%; inconclusive = mostly about -30% to -63%; also: % is scaled to controls: 0 for no effect and ±100 for the full control effect
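GST-E1A and His-tagged CtBP (125 nM each as 5X stock) were preincubated with pin-transferred compound for 2 h at 37 °C in the dark, then glutathione donor and nickel acceptor beads were added for 1 h before AlphaScreen reading.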
Six1-Eya2 blk: qHTS Assay for Inhibitors of the Six1/Eya2 Interaction; Homeobox protein SIX1 (Homo sapiens) + Protein phosphatase EYA2 (Homo sapiens), …; 360,000 tested, 0.56% active; activity change, % (concentration not given with the values); AlphaScreen GST-Six1/His-Eya2 binding, biochemical; hits give low values; in the data active = activity change below about -65%; inconclusive = mostly about -30% to -63%; also: % is scaled to controls: 0 for no effect and ±100 for the full control effect
Target sequence (O00167 whole entry, looked up): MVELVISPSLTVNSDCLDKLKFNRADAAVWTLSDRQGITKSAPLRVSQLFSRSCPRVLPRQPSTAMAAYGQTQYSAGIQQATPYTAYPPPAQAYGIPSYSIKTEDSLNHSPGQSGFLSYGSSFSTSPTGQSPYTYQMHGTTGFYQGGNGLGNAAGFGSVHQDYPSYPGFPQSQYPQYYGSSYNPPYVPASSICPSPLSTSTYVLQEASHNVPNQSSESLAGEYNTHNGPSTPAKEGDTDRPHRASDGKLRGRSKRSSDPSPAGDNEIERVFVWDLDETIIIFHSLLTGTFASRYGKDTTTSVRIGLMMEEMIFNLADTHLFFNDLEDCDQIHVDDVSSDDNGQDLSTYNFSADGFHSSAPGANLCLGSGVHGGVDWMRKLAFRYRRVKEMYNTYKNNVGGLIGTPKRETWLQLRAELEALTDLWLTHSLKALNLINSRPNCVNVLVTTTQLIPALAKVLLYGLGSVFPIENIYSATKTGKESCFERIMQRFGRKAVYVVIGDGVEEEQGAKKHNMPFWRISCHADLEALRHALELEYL
Target sequence (Q15475 whole entry, looked up): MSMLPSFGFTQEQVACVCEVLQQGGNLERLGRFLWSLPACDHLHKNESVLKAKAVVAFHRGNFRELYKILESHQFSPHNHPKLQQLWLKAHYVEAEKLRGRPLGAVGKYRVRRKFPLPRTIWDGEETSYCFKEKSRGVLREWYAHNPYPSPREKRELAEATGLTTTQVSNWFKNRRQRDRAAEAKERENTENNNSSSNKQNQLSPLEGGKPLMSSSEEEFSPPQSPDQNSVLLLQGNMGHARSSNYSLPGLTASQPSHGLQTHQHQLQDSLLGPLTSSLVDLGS
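Six1/Eya2 binding was read as AlphaScreen signal after compounds were pinned into GST-Six1 plus His-tagged Eya2 (5X stock 250/500 nM) in pH 8.0 Tris/NaCl/TCEP buffer, beads added, then incubated 1 h, 37 C, dark.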
BAZ2B block: qHTS Assay for Inhibitors of BAZ2B; AlphaScreen BAZ2B-H3K14Ac peptide displacement; Potency, µM (doses to about 114 µM), without a hit: at the highest dose activity change, negative = inhibition, usual class: inhibitors; 360,000 tested, 4.4% active; also: potency is read from the fitted curve at half-maximal effect; % is scaled to controls: 0 for no effect and ±100 for the full control effect; nearly all actives have a fitted effect of over 60% in size
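Multi-concentration screen (max 110 uM) measuring displacement of acetylated histone H3 peptide from BAZ2B by AlphaScreen, using 50 nM protein, 50 nM peptide and 10 ug/mL streptavidin donor plus Ni-chelate acceptor beads.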
G9a inh: qHTS Assay for Inhibitors of Histone Lysine Methyltransferase G9a; AID 504332, 2011; 350,000 tested, 8.8% active; G9a H3K9 monomethylation, AlphaScreen, 2 h; Potency, µM (highest dose often 102 µM), without a hit: at the highest dose activity, negative = inhibition, hits mostly inhibitors; Histone-lysine N-methyltransferase EHMT2 (Homo sapiens), Q96KQ7; also: potency is read from the fitted curve at half-maximal effect; % is scaled to controls: 0 for no effect and ±100 for the full control effect; nearly all actives have a fitted effect of over 75% in size
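Using a bead-based AlphaScreen, monomethylated H3K9 product from 2 h room-temperature reactions (G9a 20 nM, peptide 500 nM, SAM 20 uM) was detected with 0.5 ug/mL rabbit anti-H3K9me1 antibody.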
HP1b binding inh: HTS for Inhibitors of HP1-beta Chromodomain Interactions with Methylated Histone Tails; Chromobox protein homolog 1 (Homo sapiens), P83916; AlphaScreen HP1-beta / biotin-H3K9me3 peptide binding; Potency, µM (titrated, usually from 114 µM), for the others: at the top dose activity change, negative = inhibition, actives largely listed as inhibitors; 390,000 tested, 0.56% active; AID 540317, 2011; also: potency is read from the fitted curve at half-maximal effect; nearly all actives have a fitted effect of over 70% in size
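AlphaScreen: HP1-beta (50 nM) preformed 30 min with biotin-H3(1-18)K9me3 peptide (50 nM) in PBS pH 7.4, 0.01% Tween-20. Compound added for 30 min at RT, then streptavidin donor/nickel chelate acceptor beads (10 ug/mL) for 30 min.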
The depositor's hits bear a star; ? = inconclusive; . = no result shown; [ ] = another dose, or the depositor's remark. Unless noted, calls follow the shape of the dose curve; as a rule, active = well fitted inhibition curve with a large enough effect; inconclusive = small, poorly fitted or top-dose-only effect; inactive = no such curve, though single readings can be large or run the other way.

SMILES	JMJD2A Tudor	CtBP-E1A blk	Six1-Eya2 blk	BAZ2B block	G9a inh	HP1b binding inh
CCOc1cc(CNCCc2cccc(F)c2)ccc1OC	1.4µM*	-1	0	45µM*	22µM*	71µM*
CCOCCCn1c(N)c(C(=O)Nc2sc3c(c2C(=O)OC)CCCC3)c2nc3ccccc3nc21	-31%	7	-24	?	5.6µM*	6%
NC(CO)Cc1ccccc1 (centres undefined)	.	.	.	.	-2%[2.33 µM]	.
O=c1[nH]c(=O)n(Cc2ccc(F)cc2)c(O)c1C=NCCN1CCCCC1	-29%	7	-1	-29%	-3%[12.7 µM]	29%
O=C1NC(=O)N(Cc2ccccc2)C(=O)C1Cc1ccccc1 (centres undefined)	-16%	29	15	.	.	33%
Cc1ccc(N/N=C/c2c(O)n(-c3ccccc3)c(=O)[nH]c2=O)cc1	-21%	6	-4	-30%	3.2µM*	-7%
O=C1CCC[C@H]2[C@@H]3CCCN4CCC[C@H](CN12)[C@H]34	.	.	.	.	38%[59 µM]	.
CN1CCN(S(=O)(=O)c2ccc(C3CCCCC3)cc2)CC1	89µM*	-7	-20	7%	8.9µM*	-8%
N=C(N)c1ccc(CS(=O)(=O)F)cc1	.	.	.	.	-85%[59 µM]	.
O=C(Nc1ccc(Cl)c(C(F)(F)F)c1)c1ccc2c(c1)CCN2S(=O)(=O)c1ccccc1	6%	.	.	2%	8%[59 µM]	64%
COc1ccccc1CN1CCNCC1	.	-2	1	.	.	.
COc1ccc(CC2C(=O)N(c3ccccc3)C(=O)N(c3ccccc3)C2=O)c(OC)c1	-19%	15	2	-5%	45µM*	30%
CCOC(=O)C1=C(C)OC(N)=C(C(=O)OCC)C12C(=O)Nc1ccc(Br)cc12 (centres undefined)	-13%	5	-6	6%	4%[2.33 µM]	18%
COc1ccc(N/N=C/c2c(O)n(-c3ccc(C)c(C)c3)c(=O)[nH]c2=O)cc1	35µM*	-24	-20	-36%	1µM*	-14%
CC(=O)Nc1ccc2c(c1)CC1(C(=O)N(C)C(=O)N(C)C1=O)C1CCCN21 (centres undefined)	-7%	-2	-2	-6%	35µM*	61%
O=c1[nH]c(=O)n(Cc2ccco2)c(O)c1/C=N/N1CCCCCC1	-13%	-15	-11	-8%	?	7%
COc1cccc(CN2CCNCC2)c1	-10%	5	-1	-6%	79µM*	37%
CC(=O)O[C@H]1C[C@H](O[C@H]2[C@@H](O)CC(O[C@H]3[C@@H](O)C[C@H](O[C@H]4CC[C@@]5(C)[C@H](CC[C@@H]6[C@@H]5CC[C@]5(C)[C@@H](C7=CC(=O)OC7)CC[C@]65O)C4)O[C@@H]3C)O[C@@H]2C)O[C@H](C)[C@H]1O[C@@H]1O[C@H](CO)[C@@H](O)[C@H](O)[C@H]1O (some centres undefined)	.	.	.	.	-6%[12.7 µM]	.
CCOc1ccc(C=C2C(=O)NC(=S)NC2=O)cc1OCC	?	-1	3	.	.	-3%
COc1cc(CC2(CCc3ccncc3)C(=O)N(C)C(=O)N(C)C2=O)cc(OC)c1OC	-16%	0	19	-15%	22µM*	20%
Cc1ccc2nsnc2c1-n1c(C)nc2ccccc2c1=O	-7%	3	1	-2%	?	23%
O=C(O)c1cc(O)c(O)c(O)c1	.	.	.	.	2µM*	.
C/C(=N\Nc1cccc2ccccc12)c1c(O)n(Cc2ccccc2)c(=O)[nH]c1=O	79µM*	0	11	?	1.6µM*	?
C#CCN1CC(=O)N(COC(=O)[C@@H]2[C@@H](C=C(C)C)C2(C)C)C1=O	.	.	.	.	35%[59 µM]	.

Assay outcomes as filed in PubChem BioAssay.
